From PubChem BioAssay (NCATS) come the findings set out here.

Results filed as inconclusive are left out. Active and inactive are the calls of the source. Unless noted, calls come from the whole dose curve; as a rule, active = well fitted curve in the direction sought with a large enough effect; inconclusive = small, poorly fitted or top-dose-only effect, or another doubt; inactive = no such curve, though single readings can be large; an effect the other way counts as inactive or inconclusive.

A short description of test [1]: qHTS Assay for Identification of Small Molecule Agonists for Thrombopoietin (TPO) Signaling Pathway (AID 917). Note: potency is the fitted concentration of half-maximal effect. Put shortly: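 Ba/F3 (mouse) + hTPO receptor + GpIIb-promoter luciferase; IL-3 withdrawn overnight; compound + 26 pM TPO (EC50), 24 hrs, 37 C, 5% CO2; Steadylite luminescence, 10 min RT.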
(In qHTS, concentration-response curves come from the screen itself.)

The target of test [2] is Muscarinic acetylcholine receptor M1 (Rattus norvegicus) (UniProt P08482). The experiment in a line: qHTS Assay for Antagonists of Acetylcholine Muscarinic M1 Receptor: Kinetic Measurement of Intracellular Calcium Response (AID 943). Note: nearly all actives have a fitted effect of over 75% in size. Note: potency is the fitted concentration of half-maximal effect. In outline: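 Antagonism measured as reduction of carbachol-evoked (EC80, 100 nM final) calcium flux in rat M1-CHO cells after 10 min compound exposure. Fluo-4 signal read kinetically; ratio of maximal to basal fluorescence.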

For test [3] the target is unchanged. As to the kind of experiment: qHTS Assay for Antagonists of Acetylcholine Muscarinic M1 Receptor: Measurement of IP-One Response (AID 944). Note: nearly all actives have a fitted effect of over 75% in size. Note: potency is the fitted concentration of half-maximal effect. In outline:
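IP1 accumulation measured via TR-FRET between d2-IP1 and Eu-cryptate anti-IP1 antibody after carbachol (200 nM, EC80) stimulation for 30 min; rat M1-transfected CHO cells received compound 10 min before agonist.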

The target of test [4] is Pyruvate kinase (Leishmania mexicana) (UniProt Q27686). As to the kind of experiment: qHTS Validation Assay for Inhibitors of Leishmania Mexicana Pyruvate Kinase (AID 945). Note: potency is the fitted concentration of half-maximal effect. In outline: (§1)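 Mutant LmPYK (E451W), 0.2 nM, plus 0.5 mM PEP and 0.1 mM ADP in 50 mM imidazole pH 7.2 containing 0.01% Tween 20 and 0.05% BSA. Incubated 1 h at room temperature; luminescence via PKLight, normalized to DMSO.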

Test [5] addresses Pyruvate kinase PKM (Homo sapiens) (UniProt P14618). As to the kind of experiment: qHTS Assay for Activators of Human Muscle Pyruvate Kinase (AID 954; active = well fitted curve in the direction sought with a large enough effect, not every such curve was filed as active). Put shortly: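 Compound pinned into substrate mix (0.5 mM PEP, 0.1 mM ADP), then 0.1 nM PKM2 added; 1 h, RT. Stop/detection luciferase reagent added, luminescence read. Normalized to no-inhibition and no-enzyme or reference-inhibitor controls.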

The target in test [6] is Pyruvate kinase (Leishmania mexicana) (UniProt Q27686). As to the kind of experiment: qHTS Validation Assay for Activators of Leishmania Mexicana Pyruvate Kinase (AID 959). Put shortly: as §1
Test [7] can be described thus: Confirmation and Secondary Assay for Modulators of Hemoglobin Beta Chain Splicing at IVS2 705 locus (AID 930).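 Note: HeLa cells stably expressing the EGFP-705 splicing reporter; GFP fluorescence per well restored by corrected splicing of the IVS2-705 intron in EGFP; series mostly up to about 46 µM.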 In outline:
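Stable HeLa line with EGFP disrupted by mutant beta-globin intron 2 (705). Overnight attachment, then 2 days of compound at 37C, 5% CO2. Signal: peak GFP intensity summed over objects 5-250 µm.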

A short description of test [8]: Cell Viability - LYMP2-001 (AID 921). Note: series mostly up to about 92 µM; nearly all actives have a fitted effect of over 70% in size. In outline: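 CellTiter-Glo luminescence (intracellular ATP) after 24 hr compound exposure at 37 C, 2500 lymphoblastoid cells/well in complete medium. AC50 fitted with standard Hill equation; tetraoctylammonium bromide positive control.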
The nature of test [9]: MultiTox-Fluor Cytotoxicity Assay - LYMP1-001 - Dead Cells (AID 946). Put shortly: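 LYMP1-001 lymphoblastoid cells (2500/well) treated 16 h at 37 C. Dead-cell protease cleavage of bis-AAF-R110 read at Ex/Em 485/520. Normalized to DMSO and 15 uM tetraoctylammonium bromide; AC50 from Hill fits.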
Test [10] is described as follows: MultiTox-Fluor Cytotoxicity Assay - LYMP1-001 - Live Cells (AID 947).
The nature of test [11]: Cell Viability - LYMP1-002 - Assay at 16 hr (AID 948). Put shortly: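 LYMP1-002 human lymphoblastoid cells, 2500/well; 5 hr 37 C; cpd 16 hr 37 C; CellTiter-Glo 30 min RT; luminescence (ATP). Concentration-response, Hill-fit AC50. Pos ctrl tetraoctylammonium bromide.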
Test [12] in a line: MultiTox-Fluor Cytotoxicity Assay - LYMP1-002 - Live Cells (AID 955). In outline:
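After 16 h compound exposure at 37 C, live LYMP1-002 lymphoblastoid cells (2500/well) were quantified by cleavage of cell-permeant GF-AFC substrate, read at 405/510 nm after 60 min. Concentration-response fitted with Hill equation for AC50.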

The nature of test [13]: MultiTox-Fluor Cytotoxicity Assay - LYMP1-003 - Dead Cells (AID 961). Note: nearly all actives have a fitted effect of over 70% in size. Put shortly:
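LYMP1-003 human lymphoblastoid cells (2500/well) exposed to compound 16 h at 37 C in complete medium; dead-cell protease read with bis-AAF-R110 fluorescence (Ex/Em 485/520) after 60 min at room temperature. Normalized to DMSO and 15 uM tetraoctylammonium bromide; AC50 from Hill fit.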

Test [14] is described as follows: MultiTox-Fluor Cytotoxicity Assay - LYMP1-003 - Live Cells (AID 962).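 Note: cytotoxic hits lower the live-cell protease signal.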 Put shortly: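 Live-cell protease activity (GF-AFC substrate, 405/510 nm, 60 min at room temperature) after 16 h, 37 C compound exposure of human lymphoblastoid LYMP1-003 cells; concentration-response fitted to the Hill equation for AC50.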
Test [15] can be described thus: Cell Viability - LYMP1-003 - Assay at 24 hr (AID 963). Put shortly:
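Concentration-response qHTS: ATP loss measured by CellTiter-Glo luminescence after 24 h compound exposure at 37 C. Cells were LYMP1-003 human lymphoblastoid, 2500 per well. AC50 derived via standard Hill equation modeling.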

Sequence of Pyruvate kinase PKM (Homo sapiens) (P14618 whole entry, looked up): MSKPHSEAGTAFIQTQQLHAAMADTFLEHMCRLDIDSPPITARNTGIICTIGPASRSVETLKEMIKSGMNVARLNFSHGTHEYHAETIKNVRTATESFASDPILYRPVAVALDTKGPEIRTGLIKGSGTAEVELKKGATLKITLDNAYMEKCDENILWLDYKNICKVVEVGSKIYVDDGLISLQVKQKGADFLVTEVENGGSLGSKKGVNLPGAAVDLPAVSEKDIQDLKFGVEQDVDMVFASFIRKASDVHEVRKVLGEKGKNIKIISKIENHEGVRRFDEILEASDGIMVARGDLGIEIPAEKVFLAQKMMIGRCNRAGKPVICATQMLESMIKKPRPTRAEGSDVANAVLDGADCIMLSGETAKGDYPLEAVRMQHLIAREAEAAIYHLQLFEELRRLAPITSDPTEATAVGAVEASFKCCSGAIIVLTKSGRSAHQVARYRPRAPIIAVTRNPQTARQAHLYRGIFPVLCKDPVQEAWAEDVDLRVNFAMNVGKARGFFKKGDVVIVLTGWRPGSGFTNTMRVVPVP
Sequence of Muscarinic acetylcholine receptor M1 (Rattus norvegicus) (P08482 whole entry, looked up): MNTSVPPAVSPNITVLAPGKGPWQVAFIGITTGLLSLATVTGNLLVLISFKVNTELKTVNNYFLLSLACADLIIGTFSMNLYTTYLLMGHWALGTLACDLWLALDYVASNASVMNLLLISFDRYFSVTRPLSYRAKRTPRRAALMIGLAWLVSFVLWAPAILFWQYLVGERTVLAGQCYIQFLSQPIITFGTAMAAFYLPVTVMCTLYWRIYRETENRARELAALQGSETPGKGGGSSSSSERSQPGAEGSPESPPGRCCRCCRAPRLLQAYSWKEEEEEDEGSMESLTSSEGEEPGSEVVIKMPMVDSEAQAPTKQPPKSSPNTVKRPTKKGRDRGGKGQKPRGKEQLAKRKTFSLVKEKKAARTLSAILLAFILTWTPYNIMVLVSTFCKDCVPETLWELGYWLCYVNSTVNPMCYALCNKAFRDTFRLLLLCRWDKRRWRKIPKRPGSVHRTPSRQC
Sequence of Pyruvate kinase (Leishmania mexicana) (Q27686 2-499 E452W): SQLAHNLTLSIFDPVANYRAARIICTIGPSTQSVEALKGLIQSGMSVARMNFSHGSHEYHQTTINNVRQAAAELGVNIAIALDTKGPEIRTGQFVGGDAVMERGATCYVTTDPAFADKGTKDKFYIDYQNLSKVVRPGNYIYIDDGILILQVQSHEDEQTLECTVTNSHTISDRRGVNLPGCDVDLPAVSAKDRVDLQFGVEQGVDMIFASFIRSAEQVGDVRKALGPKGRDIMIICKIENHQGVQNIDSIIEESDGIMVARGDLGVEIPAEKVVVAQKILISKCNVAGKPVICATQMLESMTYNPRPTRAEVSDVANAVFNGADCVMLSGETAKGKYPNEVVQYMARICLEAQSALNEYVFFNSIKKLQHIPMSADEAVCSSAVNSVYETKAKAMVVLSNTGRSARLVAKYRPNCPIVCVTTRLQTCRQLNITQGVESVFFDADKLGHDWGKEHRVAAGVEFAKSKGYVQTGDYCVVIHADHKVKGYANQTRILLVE

`O=c1[nH]c2cc(C(F)(F)F)ccc2n1-c1cc(C(F)(F)F)ccc1O`: the Potency result in test [1], in test [2], in test [3] and in test [4] was “inactive” in each case. Besides, the result in test [5] was inactive.
For `N=C(N)SCCc1ccc(CCSC(=N)N)cc1`, the Potency entry in test [1], in test [2], in [3] and in test [4] was “inactive” throughout. Further, the molecule was classed as inactive in test [5].
Regarding `CCCN(CC1CC1)c1nc(C)nc(Nc2c(Cl)cc(Cl)cc2Cl)c1Cl`, the Potency result in [1], in test [2], in [3] and in test [4] was “inactive” throughout. Also, the result in [5] was inactive.
Consider `C[N+](C)(CCCCCC[N+](C)(C)CCCN1C(=O)c2cccc3cccc(c23)C1=O)CCCN1C(=O)c2cccc3cccc(c23)C1=O`, for which the Potency entry in test [1] and in test [4] was “inactive” each time. For the same molecule, the Potency in [2] and in test [3] was 398 nM (active) each time. Also, in test [5], the call was inactive.
As for `CN(C)c1nc2c(Br)c(Br)c(Br)c(Br)c2[nH]1`, the Potency in test [1] is 1260 nM (active). For the same molecule, the Potency result in test [2], in test [3] and in [4] was “inactive” each time. For the same molecule, in [5], the result was inactive.
Regarding `N[C@@H](CC(=O)O)C(=O)O`, the Potency result in [1], in test [2], in test [3] and in test [4] was “inactive” in each case. In addition, in test [5], the call was inactive.
For the molecule `CN1CCc2cc(NC(=O)Nc3cccnc3)ccc21`, the Potency in test [1] is 1580 nM (active); in test [4] it was 20000 nM (active). In addition, the Potency entry in [2] and in [6] was “inactive” each time. Further, the outcome in test [5] was inactive.
`O=S(=O)(c1cccc2c(I)cccc12)N1CCCNCC1`: the Potency result in test [1], in test [2], in test [3] and in [4] was “inactive” throughout. For the same molecule, the molecule was classed as inactive in test [5].
With `O=c1[nH]c2ccccc2n1CCCN1CCN(C(c2ccccc2)c2ccccc2)CC1`, the Potency result in [1] and in test [4] was “inactive” throughout. Besides, the Potency in test [2] is 5010 nM (active); in test [3] it was 15800 nM (active). Also, the molecule was classed as inactive in [5].
As for `O=C(Nc1cccc(C(=O)Nc2ccc(S(=O)(=O)O)c3cc(S(=O)(=O)O)cc(S(=O)(=O)O)c23)c1)Nc1cccc(C(=O)Nc2ccc(S(=O)(=O)O)c3cc(S(=O)(=O)O)cc(S(=O)(=O)O)c23)c1`, the Potency result in [1], in [2] and in test [4] was “inactive” throughout. For the same molecule, the molecule was called inactive in [5]. Moreover, the Potency in [6] was 398 nM (active).
For `c1ccc(-c2ccccn2)nc1`, the Potency entry in [1], in test [2], in [3] and in [4] was “inactive” each time. Besides, in test [5], the call was inactive.
On to `CN(C)C(N)=NCCC[C@H](N)C(=O)O`, for which the Potency result in test [1], in test [2], in [3] and in [4] was “inactive” each time. In addition, the molecule was classed as inactive in test [5].
On to `CC(C)(C=O)Cc1cc(C(C)(C)C)c(O)c(C(C)(C)C)c1`, for which the Potency entry in [1], in test [2] and in test [4] was “inactive” each time. Further, the outcome in test [5] was inactive.
In the case of `Cc1cc(NC(=O)Nc2ccc3c(ccn3C)c2)sn1`, the Potency in test [1] was 1580 nM (active). The Potency result in [2] and in test [6] was “inactive” each time. In test [5], the call was inactive.
As to `CC(=O)SCC[N+](C)(C)C`, the Potency entry in test [1], in [2], in test [3] and in test [4] was “inactive” in each case. Also, the result in test [5] was inactive.
Turning to `CC1(C)CCC=[N+]1[O-]`, the Potency result in [1], in test [2] and in test [4] was “inactive” throughout. The Potency in [3] is 11200 nM (active). Besides, in test [5], the outcome was inactive.
As to `CCCCCCCC/C=C\CCCCCCCC(=O)NCCO`, the Potency result in test [1], in test [2], in [3] and in [4] was “inactive” throughout. Also, the call in [5] was inactive.
`O=C(O)[C@@H]1C[C@@H](C(=O)O)N1`: the Potency result in test [1], in [2], in test [3] and in test [4] was “inactive” each time. For the same molecule, the outcome in test [5] was inactive.
Regarding `NCCCCC(=O)O`, the Potency result in [1], in [2], in [3] and in [4] was “inactive” each time. Also, the molecule was classed as inactive in test [7] and in [5].
With `N[C@H](CCCP(=O)(O)O)C(=O)O`, the Potency result in [1], in [2] and in test [4] was “inactive” each time. Further, in test [5], the molecule was called inactive.
As for `CCCCN1CCC(n2c(=O)[nH]c3ccccc32)CC1`, the Potency result in test [1], in [2] and in test [4] was “inactive” in each case. Moreover, the molecule was called inactive in test [5].
For the molecule `O=C(O)CC[C@@H](C(=O)O)N1C(=O)c2ccccc2C1=O`, the Potency entry in test [1], in test [3] and in test [4] was “inactive” each time. For the same molecule, in [2], the Potency is 25.1 nM (active). Further, the result in test [5] was inactive.
Turning to `N.N.O=C(O)C1(C(=O)O)CCC1.[Pt]`, the Potency result in test [1], in [2], in test [3] and in test [4] was “inactive” in each case. Further, the result in test [7] and in [5] was inactive.
With `O=C(O)c1cc(=O)c2c(Cl)cc(Cl)cc2[nH]1`, the Potency result in [1] and in test [4] was “inactive” in each case. Besides, the outcome in [7] and in test [5] was inactive.
Turning to `C[N+]1(C)CCC(OC(=O)C(c2ccccc2)c2ccccc2)CC1`, the Potency result in test [1] and in [4] was “inactive” throughout. In addition, the Potency in [2] is 15.8 nM (active); in test [3] it was 11.2 nM (active). Besides, the molecule was called inactive in test [5].
For the molecule `O=C(c1cc(O)c(O)c([N+](=O)[O-])c1)c1ccccc1F`, the Potency result in test [1], in [2], in [3] and in test [4] was “inactive” each time. For the same molecule, in [5], the outcome was inactive.
As to `Clc1ccc(N2CCN(Cc3c[nH]c4ncccc34)CC2)cc1`, the Potency entry in test [1], in test [3] and in [4] was “inactive” in each case. Moreover, the molecule was called inactive in test [5].
Take `O=c1[nH]c2cc([N+](=O)[O-])c([N+](=O)[O-])cc2[nH]c1=O`: the Potency entry in [1], in [2], in test [3] and in [4] was “inactive” in each case. The outcome in test [5] was inactive.
Turning to `O=C(O)c1cc(=O)c2ccccc2[nH]1`, the Potency entry in test [1] and in [3] was “inactive” in each case. The molecule was classed as inactive in test [7] and in [5].
For `NC(=O)C(=O)O`, the Potency result in [1], in test [2], in [3] and in test [4] was “inactive” throughout. Further, in [5], the call was inactive.
In the case of `CN1CCc2ccccc2Cc2[nH]c3ccccc3c2CC1`, the Potency result in [1] and in [4] was “inactive” each time. For the same molecule, the Potency in test [3] is 15800 nM (active). Further, in [5], the result was inactive.
On to `COc1cc(CNC(=O)CCCC/C=C/C(C)C)ccc1O`, for which the Potency result in [8], in test [9], in test [10], in test [11], in test [12] and in test [13] was “inactive” in each case. The Potency result in [14] and in [15] was “inactive” throughout. Further, in test [7], the molecule was classed as inactive.
